# Data from ChEMBL document CHEMBL4513216, “Probing the Open Global Health Chemical Diversity Library for Multistage-Active Starting Points for Next-Generation Antimalarials” (ACS Infect Dis, 2020).
# Hit rate of the full screen: of about 68,000 compounds, about 2,700 (4%) showed an effect of 50% or more. The full list was thinned out, with strong results kept by preference.
# Test system: Plasmodium berghei
# Test: Screen against P. berghei liver stage (PbLuc), transformed with Luciferase, at 2uM
# Format: functional, HepG2
# Settings: tested at 2 uM
row,Structure (SMILES),INHIBITION
1,Cc1csc(N2CCCN(c3cc(C)nc(C)c3C#N)CC2)n1,-20.21%
2,CC(C)c1n[nH]c(C(=O)Nc2ccncc2)c1Br,29.37%
3,N#Cc1cccc(C(=O)N2CC(c3nc(-c4cccnc4)no3)C2)c1,25.53%
4,CC(=O)N1CCn2c(nnc2C2CCCCN2Cc2ccccc2Cl)C1 (stereo unspecified),-46.48%
5,CC(C)CC(NC(=O)c1cccs1)c1nc2cccnc2n1C (stereo unspecified),-19.86%
6,Cc1cc(=O)[nH]c(NCCNC(=O)CN2CCCCCC2)n1,56.93%
7,COCCN1C[C@H]2CCN(C(C)=O)CC[C@H]2S1(=O)=O,43.05%
8,O=C1N(CCc2ccccc2)CCCC12CCN(C(CO)CO)C2 (stereo unspecified),57.92%
9,COCCNC(=O)[C@H]1C[C@@](CC(C)C)(C(=O)O)N(C)[C@H]1c1cccnc1,20.32%
10,Cc1cc2c(N3CCCC(OCc4cccnc4)C3)ncnc2s1 (stereo unspecified),3.62%
11,CCc1nn(C)c2[nH]nc(NC(=O)c3cccnc3OCC(C)C)c12,5.94%
12,Cc1noc(C)c1C(=O)N1C[C@@H]2CC[C@H]1CN(c1cnccn1)C2,20.32%
13,CCS(=O)(=O)c1ccc2oc([C@H]3CCN(Cc4ccccc4)C3)nc2c1,55.66%
14,Cc1csc(C2CCCN(C(=O)c3cccc4c3OCO4)C2)n1 (stereo unspecified),57.11%
15,CCc1c(C)nc(N)nc1NCCSCc1[nH]cnc1C,29.98%
16,CNc1nc2cn(Cc3ccc(Cl)cc3)c(=O)c-2c[nH]1,16.38%
17,CC1CCN(C(=O)CSCCN2CCOCC2)CC1,8.64%
18,OC1(c2ccc(F)cc2)CCN(Cc2ccccc2N2CCCC2)CC1,58.02%
19,CC(=O)NCCc1ccc(S(=O)(=O)N(C)C(C)C(C)(C)C)s1 (stereo unspecified),32.1%
20,COc1ccc(CN2CCC3(CCN(c4cccnc4)C3=O)C2)cc1 (stereo unspecified),0.83%
21,CCc1ncc2c(n1)CN(Cc1nnc(Cc3ccccc3)o1)CC2,-11.33%
22,CC(C)C1=NOC(c2nc(Cc3ccccc3)no2)C1 (stereo unspecified),50.46%

row,Structure (SMILES),INHIBITION
1,Cc1nc(C)c(CN2CCOC[C@H](Oc3ccccc3)C2)s1,64.92%
2,CCN1CCC2(CCC1=O)CN(c1ccnc(SC)n1)CCN2C (stereo unspecified),-1.27%
3,CCn1nc2c(cc1=O)CN(Cc1nc(-c3ccccn3)no1)CC2,-27.03%
4,Cn1c(C2CC2)nc2c1CCN(Cc1nc3ccccc3s1)C2,14.59%
5,O=C(Nc1nnn[nH]1)c1ccc(I)c(F)c1,15.2%
6,CC(C)Nc1nc(-c2ccccc2)nc2c1CCN(C(=O)CC#N)CC2,27.22%
7,Cc1nccnc1N1C[C@H]2CN(C3CCOCC3)C[C@@]2(C(=O)O)C1,8.93%
8,Cn1cccc1C(=O)N1CCC2(CC1)CN(S(C)(=O)=O)c1ccccc12,38.64%
9,CN(Cc1cccc(F)c1)C(=O)CN1CCOC(Cn2cccn2)C1 (stereo unspecified),20.28%
10,Cc1nc(CN2CCN(C(=O)c3ccc(=O)n(C)c3)CC2)cs1,-3.4%
11,COc1ccc(CN2CCOC(CCc3ccnc(N)c3)C2)cc1 (stereo unspecified),-152.49%
12,CCc1nc(C2CCCN(C(=O)C3=NN(C(C)C)C(=O)CC3)C2)no1 (stereo unspecified),52.08%
13,Cc1cnn(CC2CCCN2C(=O)c2cnc3n[nH]c(C)c3c2)c1 (stereo unspecified),-27.31%
14,COCCn1c2c(ccc1=O)CC(NCc1cccnc1OC)CC2 (stereo unspecified),-1.81%
15,O=c1[nH]nc2c(S(=O)(=O)N3CCCCC3)cccn12,6.33%
16,O=c1[nH]c2cn(-c3cccc(F)c3)c(=O)n2n1Cc1ccc(Cl)cc1,5.87%
17,Cc1noc(C)c1CNC(=O)N1CCN(CC2CC2)CC1,-20.36%
18,Cc1nc(CC(=O)N2CCc3nnc(N(C)C)cc3C2)cs1,1.6%
19,CCS(=O)(=O)c1cccc(C(=O)Nc2cccc3c2C(=O)N(C)C3=O)c1,13.01%
20,N#Cc1cccc(CN2CCn3cc(Cn4cccn4)nc3C2)c1,21.42%
21,CCCS(=O)(=O)NCC1OCCc2cn(CC3CCOCC3)nc21 (stereo unspecified),12.95%
22,CNC(=O)NC(=O)CCN1CCN(c2nccs2)CC1,27.2%

row,Structure (SMILES),INHIBITION
1,Brc1cccc(C2(CNCc3cc[nH]c3)CCOCC2)c1,10.93%
2,Cc1nc(CNc2nc3c(s2)c(C)nn3C)cs1,38.49%
3,CCCc1nc(CNc2cccc(C(=O)N3CCCC(O)C3)c2)no1 (stereo unspecified),24.55%
4,Cc1cnc(C)c(Oc2ccc(CN3CCCC3)cc2Cl)n1,-9.5%
5,CN1CCC(N(C)CCC(=O)N2CCC(Oc3ccc(Cl)cc3)CC2)C1 (stereo unspecified),8.75%
6,CC(c1ccncc1)n1cc2nc(N(C)C)[nH]cc-2c1=O (stereo unspecified),20.82%
7,COC(=O)c1ccc(S(=O)(=O)N2CCCn3ncnc32)s1,59.68%
8,CC(C(=O)NCc1ccnc(OC2CCCC2)c1)n1cncn1 (stereo unspecified),-5.34%
9,Cc1cccc(C(=O)N2C[C@@H](C)[C@@]3(CCN(c4ccsc4)C3=O)C2)n1,15.44%
10,O=C(CCOc1ccccc1)N1CCCC(c2ncc[nH]2)C1 (stereo unspecified),2.06%
11,CCCc1noc(CCCC(=O)N2CCCC2c2cnn(C)c2)n1 (stereo unspecified),54.99%
12,COc1c(C)cnc(CNC(=O)CCOCC(C)C)c1C,5.17%
13,CN(CCNC(=O)c1cnc(-c2ccccc2)nc1)S(C)(=O)=O,-50.8%
14,Cc1ccc(NC2CCN(C(=O)c3nccc4ccccc34)CC2)nn1,-27.5%
15,CN(C)C(=O)C1(CCCc2ccncc2)CCCN1 (stereo unspecified),54.82%
16,Cc1cc(-c2nn(C)c(Cl)c2CN2CCCCC(N)C2)no1 (stereo unspecified),51.81%
17,CCOc1ncccc1CNc1nnc(C)c(C)c1C#N,-27.71%
18,O=C(NCC1CC1)C1CN(C(=O)c2cccc(Cl)c2)CC12CCOCC2 (stereo unspecified),71.99%
19,O=c1cc(CN(CCO)C2CC2)nc2ccc(Cl)cn12,-28.15%
20,CCCc1nnc(NC(=O)N2CCCC(NC(C)=O)C2)s1 (stereo unspecified),52.08%
21,CO[C@H]1C(=O)N(C)C2(CCNCC2)[C@@H]1C(=O)Nc1ccccc1,36.1%
22,CN(C)S(=O)(=O)N1CCCCCC1c1cc(-c2ccc(F)cc2)no1 (stereo unspecified),6.64%

row,Structure (SMILES),INHIBITION
1,CCCSCC(=O)N1C[C@@H]2CC[C@H]1CN(Cc1cccnc1)C2,16.1%
2,O=C(c1nn(-c2ccccc2F)cc1O)N1CCCCC1,-10.64%
3,CCN(Cc1noc(C2CC2)n1)C(=O)c1onc2ccccc12,51.31%
4,CCC(NC(=O)c1nn(C)cc1C(=O)O)c1ccccc1 (stereo unspecified),49.95%
5,CC(C)c1cc(NC(CO)CO)n2nccc2n1,20.14%
6,Cc1nc(N2C[C@@H](CN3CCCCC3)[C@@H](CO)C2)c2sccc2n1,-38.35%
7,COC(=O)CC(NC(=O)c1ccc(OC)cc1OC)c1cccs1 (stereo unspecified),27.47%
8,COc1cc(C)nc(N2CCN(C(=O)CN(C)C(C)C)CC2)n1,10.22%
9,O=C(c1ccc(F)cc1Cl)N1CCC(Nc2cccnn2)CC1,8.37%
10,Cn1nc(Br)c2c(NCCNc3ncccn3)ncnc21,33.11%
11,O=C(c1cc(COc2ccc3c(c2)OCO3)[nH]n1)N1CCSCC1,14.46%
12,COCCn1/c(=N\C(=O)CN(C)S(C)(=O)=O)sc2cc(C)ccc21,29.19%
13,O=C(c1ccon1)N1CCN(c2ccncc2Cl)CC1,39.5%
14,O=C(c1cnc(C2CC2)nc1O)N1CCN(Cc2ccccc2F)CC1,15.34%
15,Cc1cccc(CN2CCc3[nH]nc(C(=O)N(C)C)c3C2)n1,-25.31%
16,Cn1cc(CN2CCC[C@]3(C[C@H](Oc4ncccc4F)CO3)C2)cn1,20.01%
17,Cc1cn(Cc2ccc(F)c(F)c2)nc1N,17.69%
18,CCCC(NC(=O)c1cncc(C)c1)c1nnn[nH]1 (stereo unspecified),-10.41%
19,Cc1ncccc1-c1cc2cccnc2n1CCCNC(=O)C(C)(C)C,24.98%
20,O=C(O)c1ncccc1OCC(F)(F)F,55.73%
21,COc1ccc(CNC(=O)c2ccc(Br)cn2)cc1,21.97%
22,Cc1nn(-c2ccccc2)c(C)c1CNC(=O)NC1CC(=O)N(C)C1 (stereo unspecified),62.39%

row,Structure (SMILES),INHIBITION
1,O=C(CCNS(=O)(=O)c1ccc(Cl)cc1)NCc1ccoc1,-29.08%
2,COc1ccc(-n2nc(C3CC3)nc2CCn2cnnn2)cc1,-4.15%
3,Cc1cccc(CN2CCc3ncnc(-c4ccsc4)c3CC2)n1,-1.33%
4,O=C(c1cccnc1O)N1CCN(Cc2ccccc2F)CC1,-24.15%
5,Cc1cc(CN2C[C@@H]3COC[C@]3(COCC(=O)N(C)C)C2)no1,64.37%
6,O=c1[nH]c2nc(NCC3CCCO3)ncc2c(=O)n1-c1ccc(F)cc1 (stereo unspecified),24.34%
7,Cc1cc(C(=O)N(CC(C)C)CC(O)c2ccc(F)cc2)[nH]n1 (stereo unspecified),51.96%
8,Cc1cnc(NC(=O)c2ccc(-n3ncc(C#N)c3N)cc2)s1,-50.69%
9,COCCC(=O)N1CCC2(COCc3cnc(NCC4CC4)nc32)C1 (stereo unspecified),-20.77%
10,O=C(NCCN1CCCCC1)c1scnc1Cl,-9.66%
11,CC(C)c1n[nH]c(C(=O)Nc2cc[nH]n2)c1Br,11.18%
12,Cc1nc(C(C)C)sc1C(=O)NS(=O)(=O)c1ccc(C#N)cc1,36.12%
13,Cc1ccc(C(=O)N(C2CC2)C2CC(=O)NC2=O)cc1F (stereo unspecified),59.93%
14,CC(C)c1nn(C)c(N2CCOCC2)c1CNC(C)c1ccco1 (stereo unspecified),53.98%
15,O=C(NCC(=O)N1CCCCC1)c1sccc1C1CC1,54.62%
16,Cc1ncsc1CCN(C)Cc1ccc(Br)o1,34.18%
17,Cc1cnc(C)c(N2C[C@H]3OC(=O)N(C4CCCC4)[C@H]3C2)n1,12.59%
18,CO[C@H]1CCN(Cc2ccccn2)[C@@H]2CN(Cc3ccco3)C[C@H]12,23.7%
